From PubChem BioAssay (NCI) come the findings set out here.

Holding throughout (assay): NCI-60 one-dose screen, 48 h (100 = growth as untreated, 0 = no growth, -100 = all killed)
One experiment relates to DU-145 prostate. Particulars: 10 µM unless noted.
Another experiment deals with K-562 leukemia. Particulars: 10 µM unless noted.
Another experiment concerns MALME-3M melanoma. Particulars: 10 µM unless noted.
The subject of a further experiment is MDA-MB-231 breast. Particulars: 10 µM unless noted.
In a further experiment the test system is RXF 393 renal. Particulars: 10 µM unless noted.
For the next experiment, the system named is SF-268 CNS. Particulars: 10 µM unless noted.
A further experiment has as its system SF-295 CNS. Particulars: 10 µM unless noted.
For the next experiment, the system named is SF-539 CNS. Particulars: 10 µM unless noted.
The subject of a further experiment is UACC-257 melanoma. Particulars: 10 µM.
The subject of another experiment is M14 melanoma. Particulars: 10 µM unless noted.

The panel holds about 83,000 compounds, 20% with a hit somewhere; the sample as a whole holds those more often.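 Note: values are percent growth. 100 is the growth of untreated cells, values between 100 and 0 indicate rising inhibition; between -100 and 0 indicates cell death.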 Unmarked numbers belong to inactive results. Active and inactive are the calls of the source. How the source made its calls: active means growth percent below 10; inactive means the rest.

As to `Cc1cccc(NC(=O)c2sc3nc4c(cc3c2N)CCC4)c1C`, the growth in the experiment with DU-145 prostate is 10.6%; with K-562 leukemia, 13.8%; in the experiment on MALME-3M melanoma, 45.5%; in the experiment with MDA-MB-231 breast it was 30.6%; with RXF 393 renal it was -4.81% (active); in the experiment on SF-268 CNS, 35.1%. Besides, the growth was 4.77% (active) with SF-295 CNS, 1.33% (active) in the experiment with SF-539 CNS, 54.8% in the experiment with UACC-257 melanoma and 19.1% with M14 melanoma.

With `Cc1ccc(Oc2nc3ccccc3cc2-c2nnc(Cn3c(COc4ccccc4)nc4ccccc43)o2)cc1`, the growth in the experiment on DU-145 prostate is 63.5%; in the experiment on K-562 leukemia it was -3.18% (active); in the experiment on MALME-3M melanoma, 72.5%; with MDA-MB-231 breast it was 47.7%; in the experiment with RXF 393 renal it was 60.3%; in the experiment with SF-268 CNS, 20.6%. Also, the growth with SF-295 CNS was 92%; with SF-539 CNS it was 63.3%; with UACC-257 melanoma, 94.6%; with M14 melanoma, 45.5%.

Take `COc1ccc(/C=C/c2nc(N3CCOCC3)c3nc(Cl)c(Cl)cc3n2)cc1OC`: the growth with DU-145 prostate was 101%; with K-562 leukemia it was 77.7%; in the experiment with MALME-3M melanoma it was 144%; in the experiment on MDA-MB-231 breast, 110%; in the experiment with RXF 393 renal, 109%; in the experiment with SF-268 CNS it was 105%. The growth in the experiment on SF-295 CNS is 87.9%; with SF-539 CNS it was 98.8%; with UACC-257 melanoma, 111%; in the experiment with M14 melanoma it was 103%.

Turning to `Cc1nc(Nc2cccnc2)sc1C(=O)/C=C/c1ccc(Cl)cc1`, the growth was 17.6% in the experiment with DU-145 prostate; 7.88% (active) with K-562 leukemia; 89.7% in the experiment with MALME-3M melanoma; 73.9% in the experiment on MDA-MB-231 breast; 16.2% in the experiment with RXF 393 renal; 46.7% with SF-268 CNS. For the same compound, the growth is 42.8% with SF-295 CNS, -14.5% (active) in the experiment on SF-539 CNS, 73.7% in the experiment on UACC-257 melanoma and 38.2% in the experiment on M14 melanoma.

Consider `COc1ccc(S(=O)(=O)Nc2cc(/C=C\c3cc(OC)c(OC)c(OC)c3)cc(OC)c2OC)cc1OC`, for which the growth in the experiment on DU-145 prostate was 13.9%; in the experiment with K-562 leukemia, 15.8%; in the experiment on MALME-3M melanoma, 84.1%; in the experiment on MDA-MB-231 breast, 32.3%; in the experiment with RXF 393 renal it was -8.93% (active); in the experiment with SF-268 CNS, 38.4%. Further, the growth is 8.39% (active) in the experiment on SF-295 CNS, -18.6% (active) with SF-539 CNS, 72% in the experiment on UACC-257 melanoma and 2.52% (active) with M14 melanoma.

As to `COc1ccc(C(=O)/C=C/c2cccc([N+](=O)[O-])c2)c(OC)c1`, the growth with DU-145 prostate was 25.3%; in the experiment on K-562 leukemia, 8.25% (active); in the experiment with MALME-3M melanoma, 70.5%; with MDA-MB-231 breast, 34.7%; in the experiment on RXF 393 renal it was -33.8% (active); with SF-268 CNS it was 25%. The growth in the experiment on SF-295 CNS was 35.5%; with SF-539 CNS it was 8.09% (active); with UACC-257 melanoma, 66.4%; in the experiment on M14 melanoma, 30.6%.

For `COc1cc(Cn2c(SCC(=O)Nc3cc(OC)c(OC)c(OC)c3)nc3ccccc3c2=O)cc(OC)c1OC`, the growth in the experiment on DU-145 prostate was 94.6%; with K-562 leukemia, 97.4%; in the experiment on MALME-3M melanoma, 82.8%; with MDA-MB-231 breast, 58.2%; with RXF 393 renal it was 61.6%; in the experiment with SF-268 CNS, 54.7%. Further, the growth in the experiment on SF-295 CNS was 85.9%; in the experiment on SF-539 CNS, 66.1%; in the experiment with UACC-257 melanoma, 102%; with M14 melanoma, 95%.

As for `O=C(Nc1ccc(Cl)cc1)c1cc(-c2ccc(F)cc2)c2sc(=O)[nH]c2n1`, the growth in the experiment on DU-145 prostate was 24.2%; in the experiment on K-562 leukemia, 10.6%; in the experiment with MALME-3M melanoma, 4.01% (active); with MDA-MB-231 breast, 5.74% (active); in the experiment on RXF 393 renal, 5.27% (active); in the experiment with SF-268 CNS, 23.6%. Further, the growth is 9.57% (active) with SF-295 CNS, -4.01% (active) in the experiment on SF-539 CNS, -8.82% (active) in the experiment on UACC-257 melanoma and 13.9% in the experiment on M14 melanoma.

Consider `COc1cccc(/C=C/c2c(C(=O)O)cccc2[N+](=O)[O-])c1OC`, for which the growth in the experiment with DU-145 prostate is 102%; with K-562 leukemia it was 90.4%; with MALME-3M melanoma, 94.8%; in the experiment with MDA-MB-231 breast, 107%; with RXF 393 renal, 108%; in the experiment on SF-268 CNS, 95.8%. For the same compound, the growth in the experiment with SF-295 CNS is 91.6%; in the experiment on SF-539 CNS, 104%; in the experiment with UACC-257 melanoma, 101%; in the experiment with M14 melanoma, 103%.

Take `COc1ccc(C(=O)/C=C/c2cc(C(=O)c3cc(OC)c(OC)c(OC)c3)ccc2OC)cc1`: the growth was 79.3% in the experiment on DU-145 prostate; 12.8% in the experiment with K-562 leukemia; 77.9% in the experiment on MALME-3M melanoma; 51.8% in the experiment on MDA-MB-231 breast; 73% in the experiment with RXF 393 renal; 59.2% in the experiment on SF-268 CNS. The growth with SF-295 CNS was 98.1%; in the experiment on SF-539 CNS it was 55%; with UACC-257 melanoma, 68%; with M14 melanoma it was 64.7%.

Consider `COc1ccc(NC(=O)CSc2nc3ccccc3c(=O)n2-c2ccccc2C(F)(F)F)c(OC)c1OC`, for which the growth in the experiment with DU-145 prostate was 105%; in the experiment with K-562 leukemia, 94.5%; in the experiment on MALME-3M melanoma, 106%; in the experiment on MDA-MB-231 breast it was 89%; in the experiment on RXF 393 renal, 108%; in the experiment on SF-268 CNS, 100%. The growth in the experiment on SF-295 CNS is 94.2%; with SF-539 CNS it was 94.7%; in the experiment on UACC-257 melanoma, 100%; in the experiment on M14 melanoma it was 97.5%.

For the compound `COc1ccc(-c2nc(-c3ccccc3)c(-c3ccccc3)n2C2CC2)cc1OC1CCCCC1`, the growth is 73.2% in the experiment with DU-145 prostate; 31.4% in the experiment on K-562 leukemia; 76.5% with MALME-3M melanoma; 61.2% in the experiment with MDA-MB-231 breast; 73.7% in the experiment with RXF 393 renal; 56.3% with SF-268 CNS. Besides, the growth in the experiment on SF-295 CNS is 54.8%; in the experiment with SF-539 CNS, 81%; with UACC-257 melanoma it was 85.1%; in the experiment with M14 melanoma, 76.7%.

For the compound `O=C(CN1CCN(c2cc3c(cc2F)c(=O)c(C(=O)O)cn3C2CC2)CC1)Nc1ccc(C(=O)/C=C/c2ccccc2)cc1`, the growth was 43.1% in the experiment on DU-145 prostate; 14.2% with K-562 leukemia; 51% with MALME-3M melanoma; 55.1% with MDA-MB-231 breast; 41.7% in the experiment on RXF 393 renal; 37% in the experiment with SF-268 CNS. Also, the growth in the experiment on SF-295 CNS is 15.2%; in the experiment with SF-539 CNS it was 26.2%; with UACC-257 melanoma, 61.1%; with M14 melanoma, 31.8%.
